Test results taken from PMC9911399, “Two distinct binding modes provide the RNA-binding protein RbFox with extraordinary sequence specificity”.
Where a chain is given by its changes, count along the chain named. In all, about 16,000 sequences were measured (“ka relative to ugcaugu”: median about 0.096, highest 2% from about 0.35 on). Only a selection was taken, and the highest values are over-represented in it overall.

T1: RBFOX1 RRM RbFoxmut (Fox-RRM*) (Homo sapiens, UniProt Q9NWB1 109-208, R118D;E147R;N151S;E152T)
T1 sequence: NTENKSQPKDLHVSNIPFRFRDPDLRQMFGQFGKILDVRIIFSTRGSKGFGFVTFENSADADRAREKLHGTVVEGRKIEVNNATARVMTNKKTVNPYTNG

B1: UUCGAGC (DNA:RNA)
RNA: GGGAGACCGGAAUUCAGAUUGUCCUUCGAGCUUAAAUCCCGUCGUAGCCACCA
DNA 1: CAATCTGAATTCCGGTCTCCC
DNA 2: TGGTGGCTACGACGGGATT
B2: GAAGACC (DNA:RNA)
RNA: B1 RNA with U25G, U26A, C27A, G30C
DNA 1: CAATCTGAATTCCGGTCTCCC
DNA 2: TGGTGGCTACGACGGGATT
B3: CAAUUUU (DNA:RNA)
RNA: GGGAGACCGGAAUUCAGAUUGUCCCAAUUUUUUAAAUCCCGUCGUAGCCACCA
DNA 1: CAATCTGAATTCCGGTCTCCC
DNA 2: TGGTGGCTACGACGGGATT
B4: CUCUUGA (DNA:RNA)
RNA: B3 RNA with A26U, A27C, U30G, U31A
DNA 1: CAATCTGAATTCCGGTCTCCC
DNA 2: TGGTGGCTACGACGGGATT
B5: UUUGGCC (DNA:RNA)
RNA: B1 RNA with C27U, A29G, G30C
DNA 1: CAATCTGAATTCCGGTCTCCC
DNA 2: TGGTGGCTACGACGGGATT
B6: GACUCAA (DNA:RNA)
RNA: B3 RNA with C25G, A27C, U29C, U30A, U31A
DNA 1: CAATCTGAATTCCGGTCTCCC
DNA 2: TGGTGGCTACGACGGGATT
B7: UGUUGUG (DNA:RNA)
RNA: B3 RNA with C25U, A26G, A27U, U29G, U31G
DNA 1: CAATCTGAATTCCGGTCTCCC
DNA 2: TGGTGGCTACGACGGGATT
B8: UGUGUAG (DNA:RNA)
RNA: B1 RNA with U26G, C27U, A29U, G30A, C31G
DNA 1: CAATCTGAATTCCGGTCTCCC
DNA 2: TGGTGGCTACGACGGGATT
B9: UGUGUUG (DNA:RNA)
RNA: B3 RNA with C25U, A26G, A27U, U28G, U31G
DNA 1: CAATCTGAATTCCGGTCTCCC
DNA 2: TGGTGGCTACGACGGGATT
B10: CCCUGUC (DNA:RNA)
RNA: B3 RNA with A26C, A27C, U29G, U31C
DNA 1: CAATCTGAATTCCGGTCTCCC
DNA 2: TGGTGGCTACGACGGGATT
B11: UGUCGUG (DNA:RNA)
RNA: B3 RNA with C25U, A26G, A27U, U28C, U29G, U31G
DNA 1: CAATCTGAATTCCGGTCTCCC
DNA 2: TGGTGGCTACGACGGGATT
B12: UGUGUCG (DNA:RNA)
RNA: B1 RNA with U26G, C27U, A29U, G30C, C31G
DNA 1: CAATCTGAATTCCGGTCTCCC
DNA 2: TGGTGGCTACGACGGGATT
B13: UGUAGUG (DNA:RNA)
RNA: B3 RNA with C25U, A26G, A27U, U28A, U29G, U31G
DNA 1: CAATCTGAATTCCGGTCTCCC
DNA 2: TGGTGGCTACGACGGGATT
B14: UGUGUCU (DNA:RNA)
RNA: B3 RNA with C25U, A26G, A27U, U28G, U30C
DNA 1: CAATCTGAATTCCGGTCTCCC
DNA 2: TGGTGGCTACGACGGGATT
B15: CUGUGUC (DNA:RNA)
RNA: B3 RNA with A26U, A27G, U29G, U31C
DNA 1: CAATCTGAATTCCGGTCTCCC
DNA 2: TGGTGGCTACGACGGGATT
B16: GCACGUU (DNA:RNA)
RNA: B3 RNA with C25G, A26C, U28C, U29G
DNA 1: CAATCTGAATTCCGGTCTCCC
DNA 2: TGGTGGCTACGACGGGATT
B17: GUUAAGG (DNA:RNA)
RNA: B1 RNA with U25G, C27U, G28A, C31G
DNA 1: CAATCTGAATTCCGGTCTCCC
DNA 2: TGGTGGCTACGACGGGATT
B18: UGUACAC (DNA:RNA)
RNA: B1 RNA with U26G, C27U, G28A, A29C, G30A
DNA 1: CAATCTGAATTCCGGTCTCCC
DNA 2: TGGTGGCTACGACGGGATT
B19: GUCUCAC (DNA:RNA)
RNA: B1 RNA with U25G, G28U, A29C, G30A
DNA 1: CAATCTGAATTCCGGTCTCCC
DNA 2: TGGTGGCTACGACGGGATT
B20: GGGUCUA (DNA:RNA)
RNA: B3 RNA with C25G, A26G, A27G, U29C, U31A
DNA 1: CAATCTGAATTCCGGTCTCCC
DNA 2: TGGTGGCTACGACGGGATT
B21: UAACUCU (DNA:RNA)
RNA: B3 RNA with C25U, U28C, U30C
DNA 1: CAATCTGAATTCCGGTCTCCC
DNA 2: TGGTGGCTACGACGGGATT
B22: UCUGACU (DNA:RNA)
RNA: B1 RNA with U26C, C27U, G30C, C31U
DNA 1: CAATCTGAATTCCGGTCTCCC
DNA 2: TGGTGGCTACGACGGGATT
B23: AACCUGA (DNA:RNA)
RNA: B3 RNA with C25A, A27C, U28C, U30G, U31A
DNA 1: CAATCTGAATTCCGGTCTCCC
DNA 2: TGGTGGCTACGACGGGATT
B24: CAACUCG (DNA:RNA)
RNA: B3 RNA with U28C, U30C, U31G
DNA 1: CAATCTGAATTCCGGTCTCCC
DNA 2: TGGTGGCTACGACGGGATT
B25: UGUGUUC (DNA:RNA)
RNA: B1 RNA with U26G, C27U, A29U, G30U
DNA 1: CAATCTGAATTCCGGTCTCCC
DNA 2: TGGTGGCTACGACGGGATT
B26: CACUGAA (DNA:RNA)
RNA: B3 RNA with A27C, U29G, U30A, U31A
DNA 1: CAATCTGAATTCCGGTCTCCC
DNA 2: TGGTGGCTACGACGGGATT
B27: UUCCUUC (DNA:RNA)
RNA: B1 RNA with G28C, A29U, G30U
DNA 1: CAATCTGAATTCCGGTCTCCC
DNA 2: TGGTGGCTACGACGGGATT
B28: GUAUGCU (DNA:RNA)
RNA: B3 RNA with C25G, A26U, U29G, U30C
DNA 1: CAATCTGAATTCCGGTCTCCC
DNA 2: TGGTGGCTACGACGGGATT
B29: UUAUGCU (DNA:RNA)
RNA: B3 RNA with C25U, A26U, U29G, U30C
DNA 1: CAATCTGAATTCCGGTCTCCC
DNA 2: TGGTGGCTACGACGGGATT
B30: GGUAUGC (DNA:RNA)
RNA: B1 RNA with U25G, U26G, C27U, G28A, A29U
DNA 1: CAATCTGAATTCCGGTCTCCC
DNA 2: TGGTGGCTACGACGGGATT
B31: GGAUGCU (DNA:RNA)
RNA: B3 RNA with C25G, A26G, U29G, U30C
DNA 1: CAATCTGAATTCCGGTCTCCC
DNA 2: TGGTGGCTACGACGGGATT
B32: CGUAUGC (DNA:RNA)
RNA: B3 RNA with A26G, A27U, U28A, U30G, U31C
DNA 1: CAATCTGAATTCCGGTCTCCC
DNA 2: TGGTGGCTACGACGGGATT
B33: GUUAUGC (DNA:RNA)
RNA: B1 RNA with U25G, C27U, G28A, A29U
DNA 1: CAATCTGAATTCCGGTCTCCC
DNA 2: TGGTGGCTACGACGGGATT

Biological target: T1, RBFOX1 RRM RbFoxmut (Fox-RRM*)
Test: EMSA; HiTS-Eq, 1 nM pool, 10 min; buffer printed only for the single-RNA assays: 10 mM Tris pH 7.5, 150 mM NaCl, 3.4 mM EDTA, 0.001% NP-40, 30 C
Conditions: tags: His6 N-terminal (pET28a); label: 5' 32P
In short: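 Relative association constants, normalised to the cognate motif, were derived by comparing read counts of each RNA species with those of the control reaction. The RNA sequenced was the free fraction, separated by 8% native PAGE after a 10 min equilibration in 50 µL of 1 nM 5′-radiolabelled RNA (7 randomized nucleotides) with increasing concentrations of purified wild-type or mutant RbFox RRM.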

| Binder | binding signal |
| --- | --- |
| B1 | 0.116 KA relative to UGCAUGU |
| B2 | 0.0506 KA relative to UGCAUGU |
| B3 | 0.0669 KA relative to UGCAUGU |
| B4 | 0.107 KA relative to UGCAUGU |
| B5 | 0.282 KA relative to UGCAUGU |
| B6 | 0.0967 KA relative to UGCAUGU |
| B7 | 0.29 KA relative to UGCAUGU |
| B8 | 0.196 KA relative to UGCAUGU |
| B9 | 0.383 KA relative to UGCAUGU |
| B10 | 0.194 KA relative to UGCAUGU |
| B11 | 0.193 KA relative to UGCAUGU |
| B12 | 0.253 KA relative to UGCAUGU |
| B13 | 0.682 KA relative to UGCAUGU |
| B14 | 0.131 KA relative to UGCAUGU |
| B15 | 0.436 KA relative to UGCAUGU |
| B16 | 0.318 KA relative to UGCAUGU |
| B17 | 0.0786 KA relative to UGCAUGU |

| Binder | binding signal |
| --- | --- |
| B18 | 0.0562 KA relative to UGCAUGU |
| B19 | 0.0695 KA relative to UGCAUGU |
| B20 | 0.1 KA relative to UGCAUGU |
| B21 | 0.0488 KA relative to UGCAUGU |
| B22 | 0.0694 KA relative to UGCAUGU |
| B23 | 0.0413 KA relative to UGCAUGU |
| B24 | 0.142 KA relative to UGCAUGU |
| B25 | 0.108 KA relative to UGCAUGU |
| B26 | 0.0869 KA relative to UGCAUGU |
| B27 | 0.0735 KA relative to UGCAUGU |
| B28 | 0.402 KA relative to UGCAUGU |
| B29 | 0.13 KA relative to UGCAUGU |
| B30 | 0.398 KA relative to UGCAUGU |
| B31 | 0.142 KA relative to UGCAUGU |
| B32 | 0.325 KA relative to UGCAUGU |
| B33 | 0.21 KA relative to UGCAUGU |
